Results published in US5750335, “Screening for genetic variation” (Massachusetts Institute of Technology).

What follows are sequences tested against T1, MutS (Salmonella typhimurium, UniProt P0A1Y0 P0A1Y0:1-855) (assay: pulldown; homoduplex control precipitated 53 fold less; 5 mM MgCl2, on ice, competitor DNA). Details: tags: none (overproduced from pGW1825); chain copies: 2; label: 32P on DG6R; fully matched homoduplex; second strand (DG5) copied as printed, pairs with DG6R only if read 3'-5' relative to it; dsDNA, one strand shown.
T1 sequence: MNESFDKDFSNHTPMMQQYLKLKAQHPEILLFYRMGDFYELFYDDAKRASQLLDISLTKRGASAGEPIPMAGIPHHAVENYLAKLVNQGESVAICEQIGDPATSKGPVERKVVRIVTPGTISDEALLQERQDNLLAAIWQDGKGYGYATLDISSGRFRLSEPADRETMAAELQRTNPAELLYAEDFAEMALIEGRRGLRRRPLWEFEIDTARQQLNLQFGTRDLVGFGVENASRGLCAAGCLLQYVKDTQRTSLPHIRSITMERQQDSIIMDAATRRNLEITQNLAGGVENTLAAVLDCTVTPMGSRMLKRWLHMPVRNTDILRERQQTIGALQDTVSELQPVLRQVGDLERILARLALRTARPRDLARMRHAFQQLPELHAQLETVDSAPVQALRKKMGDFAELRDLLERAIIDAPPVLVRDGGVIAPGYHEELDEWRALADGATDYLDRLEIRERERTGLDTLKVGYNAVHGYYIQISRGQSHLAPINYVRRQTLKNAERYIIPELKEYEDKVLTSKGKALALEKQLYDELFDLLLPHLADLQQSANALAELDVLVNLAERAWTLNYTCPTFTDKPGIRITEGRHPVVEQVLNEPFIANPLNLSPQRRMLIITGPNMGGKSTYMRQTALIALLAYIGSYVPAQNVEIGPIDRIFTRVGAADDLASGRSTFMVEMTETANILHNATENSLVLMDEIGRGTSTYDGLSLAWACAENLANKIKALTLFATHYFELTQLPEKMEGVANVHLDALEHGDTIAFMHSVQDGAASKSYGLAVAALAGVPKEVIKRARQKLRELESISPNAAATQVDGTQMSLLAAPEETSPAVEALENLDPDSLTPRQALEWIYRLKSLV
Method: Affinity fractionation of heteroduplex nucleic acid was performed as follows. Two binding reactions were incubated on ice for 30 minutes, one containing heteroduplex nucleic acid and a control containing homoduplex DNA. The heteroduplex reaction contained 14.5 pMol of MutS, 200 fmol of DG-4/6 Het, and 2 ug of competitor nucleic acid in a total volume of 20 ul. The control reaction contained 14.5 pmol of MutS, 200 fmol of DG-5/6 Hom, and 2 ug of competitor nucleic acid in a total volume of 20 ul. After 30 minutes on ice, 5 ul of anti-MutS antibody was added to each binding reaction, and the result was incubated on ice for 60 minutes. 10 ul of Staphylococcus aureus cells that had been washed twice in assay buffer were added to both binding reactions (see McKay, 1981, supra) and the result was incubated on ice for an additional 30 minutes. Both reactions were then spun in a microfuge for 3 minutes at 4° C. and the pellet was washed 8 times in assay buffer.

Row | Sequence | binding signal
1 | GATCCGTCGACCTGCA | 1 fold (reference)
